Holding throughout (assay): NCI-60 one-dose screen, 48 h (100 = growth as untreated, 0 = no growth, -100 = all killed)
In assay [1] the test system is DU-145 prostate. Particulars: 10 µM unless noted.
Assay [2] deals with K-562 leukemia. Conditions: 10 µM unless noted.
Assay [3] concerns MALME-3M melanoma. Conditions: 10 µM unless noted.
The test system of assay [4] is MDA-MB-231 breast. Particulars: 10 µM unless noted.
For assay [5], the system named is RXF 393 renal. Conditions: 10 µM unless noted.
Assay [6] deals with SF-268 CNS. Particulars: 10 µM unless noted.
Assay [7] concerns SF-295 CNS. Conditions: 10 µM unless noted.
Assay [8] relates to SF-539 CNS. Conditions: 10 µM unless noted.
Assay [9] has as its system UACC-257 melanoma. Particulars: 10 µM unless noted.
Assay [10] concerns M14 melanoma. Conditions: 10 µM unless noted.
The test system of assay [11] is HCT-15 colon. Conditions: 10 µM unless noted.
For assay [12], the system named is SNB-75 CNS. Particulars: 10 µM unless noted.
Assay [13] relates to SNB-19 CNS. Particulars: 10 µM unless noted.
For assay [14], the system named is U251 CNS. Particulars: 10 µM unless noted.
In assay [15] the test system is PC-3 prostate. Particulars: 10 µM unless noted.
The subject of assay [16] is SK-MEL-5 melanoma. Particulars: 10 µM unless noted.
Assay [17] deals with UACC-62 melanoma. Conditions: 10 µM unless noted.
In assay [18] the test system is LOX IMVI melanoma. Particulars: 10 µM.
The subject of assay [19] is SK-MEL-28 melanoma. Particulars: 10 µM unless noted.
The test system of assay [20] is HT29 colon. Conditions: 10 µM unless noted.

Compounds without any hit were thinned out: in the full panel of roughly 83,000, 20% have a hit.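 Single-dose data. Exposure time 48 hours. Values below 10 considered active.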 Values without a mark were called inactive. Calls of active or inactive are those of the source.

In the case of `C#CCOc1cc(N(CC)CC)ccc1C(C(=O)NC(C)(C)C)N(C(=O)C1CCc2cc(F)ccc2O1)c1ccc(F)c(Cl)c1` (centres undefined), the growth in assay [1] was 78.9%; in assay [2], 35.7%; in [3] it was 81.7%; in assay [4], 55.5%; in assay [5], 59.3%; in [6], 49.8%. Besides, the growth in assay [7] is 72.8%; in [8], 77.9%; in assay [9], 58.2%; in assay [10] it was 63.3%; in assay [11], 51.1%; in assay [12], 59%. Also, the growth in assay [13] was 60.5%; in assay [14], 45.1%; in assay [15] it was 25.7%; in assay [16], 61.1%; in [17], 45.8%; in [18] it was 52.9%. In [19], the growth was 75.5%.
Turning to `O=C(c1ccc(OCCN2CCOCC2)cc1)C1[C@H](c2ccc(Cl)cc2)[C@@H](c2ccccc2)NC12C(=O)Nc1ccc(Br)cc12` (some centres undefined), the growth in [1] was 41.6%; in assay [2] it was 1.09% (active); in [3], 56.3%; in [4], 18.2%; in [5] it was -1.59% (active); in [6], 39.6%. For the same compound, the growth is 21.8% in assay [7]; 35% in [8]; 39.7% in [9]; 23.8% in [10]; 8.44% (active) in [11]; -76.6% (active) in assay [20]. Moreover, the growth in assay [13] is 37.4%; in assay [14], 22.6%; in assay [15], 3.86% (active); in [16], 47.3%; in assay [17] it was 38.5%; in assay [19], 44.1%.
In the case of `COc1c(F)ccc(C(=O)Nc2ccc3nc(NC(=O)C4CCCN(S(=O)(=O)c5cccc(Br)c5)C4)sc3c2)c1F` (centres undefined), the growth in assay [1] is 91.4%; in assay [2], 60.2%; in [3], 99.4%; in assay [4], 90.7%; in assay [5], -3.33% (active); in assay [6], 69.7%. The growth was 84.5% in assay [7]; 74.5% in assay [8]; 92.4% in assay [9]; 87.2% in [10]; 80.8% in assay [11]; 85.7% in assay [20]. The growth is 82.7% in [13]; 75% in assay [14]; 57.8% in assay [15]; 89.4% in assay [16]; 80.8% in assay [17]; 85% in assay [18]. Further, in [19], the growth is 97.8%.
Consider `O=C(N1c2ccccc2Sc2ccccc21)n1ccc2cccnc21`, for which the growth in assay [1] was 86.6%; in [2], 19.5%; in assay [3], 75.5%; in assay [4] it was 69.3%; in [5] it was 83.7%; in assay [6], 80.8%. The growth in assay [7] is 81%; in [8] it was 76.6%; in assay [9] it was 61.1%; in assay [10] it was 70.1%; in assay [11], 40.2%; in assay [20], 60.7%. Also, the growth is 74.3% in assay [13]; 51.3% in assay [14]; 39.8% in assay [15]; 45.9% in [16]; 47.5% in assay [17]; 44.8% in assay [18]. Also, in assay [19], the growth is 76.9%.
As to `Cn1cc(-c2cc(N)n3nc(-c4cn(C)c5ncc(Br)cc45)cc3n2)c2cc(Br)cnc21`, the growth in assay [1] was 5.43% (active); in [2] it was -41.6% (active); in [3] it was -66.6% (active); in assay [4], 6.75% (active); in assay [5], 23.1%; in assay [6], 50%. The growth in assay [7] is -63.5% (active); in [8], -83.4% (active); in assay [9] it was 60.3%; in assay [10], -64.7% (active); in assay [11], -76.6% (active); in assay [20], -85% (active). The growth was 10% in [13]; -62.1% (active) in assay [14]; 1.06% (active) in assay [15]; 34.8% in assay [16]; -100% (active) in assay [18]; -49.9% (active) in assay [19].
Regarding `O=C(/C=C/Nc1ccc2oc(=O)ccc2c1)c1cc2cc(Br)ccc2oc1=O`, the growth in assay [1] was 122%; in assay [2], 110%; in assay [3] it was 95.2%; in [4], 94.1%; in assay [5], 121%; in assay [6] it was 107%. The growth in assay [7] was 102%; in [8], 97.4%; in assay [9] it was 91.2%; in [10] it was 99.4%; in assay [11], 102%; in assay [20], 103%. Besides, the growth in assay [13] is 97.5%; in assay [14] it was 102%; in assay [15] it was 98%; in assay [16], 103%; in [17], 97.5%; in [19], 112%.
On to `COC1=C[C@]23CCC(=O)N2CCc2cc4c(cc2[C@@H]3[C@@H]1OC(=O)[C@H](C)O)OCO4`, for which the growth is 31.7% in assay [1]; 7.08% (active) in assay [2]; -28.6% (active) in assay [3]; 61.8% in [4]; 5.61% (active) in assay [5]; 66.2% in assay [6]. Moreover, the growth was 29.7% in assay [7]; -34.5% (active) in [8]; 27.9% in assay [9]; 10.4% in [10]; -1.4% (active) in assay [11]; -10.6% (active) in assay [12]. The growth in assay [13] was -1.61% (active); in assay [14], -3.63% (active); in [15], 14.8%; in assay [16] it was -2.42% (active); in assay [17], 31.5%; in [18], -57.2% (active). In addition, in [19], the growth is 15.1%.
Take `C=C1CC[C@@H]2[C@]3(C)COC(c4cn[nH]c4-c4ccc(Br)cc4)O[C@@H]3CC[C@@]2(C)[C@@H]1C/C=C1/C(=O)OCC1O` (some centres undefined): the growth was -78.6% (active) in assay [1]; 7.76% (active) in assay [2]; -70.7% (active) in assay [3]; -65.8% (active) in [4]; -89.1% (active) in assay [5]; -13.3% (active) in assay [6]. The growth is -65.6% (active) in assay [7]; -94.4% (active) in assay [8]; -71.4% (active) in assay [9]; -69.5% (active) in assay [10]; -62.6% (active) in [11]; 0.504% (active) in assay [20]. For the same compound, the growth is -36.5% (active) in assay [13]; -86.7% (active) in [14]; -44.1% (active) in [15]; -97% (active) in assay [16]; -79.1% (active) in assay [17]; -100% (active) in [18]. For the same compound, the growth in [19] is -78% (active).

For the origin of these results see PubChem BioAssay (NCI).
